# Assay outcomes: PubChem BioAssay, National Center for Advancing Translational Sciences (NCATS)
# An excerpt weighted towards active compounds, which were near 12% of everything screened.
# JMJD2A Tudor inh: qHTS Assay for Inhibitors of JMJD2A-Tudor Domain; Lysine-specific demethylase 4A (Homo sapiens), O75164; AlphaScreen JMJD2A-Tudor / H3K4me3 peptide binding; Potency, µM (doses to about 114 µM), inactives show at the highest dose activity change, negative = inhibition, hits mostly inhibitors; 4.4% of 390,000 active; AID 504339, 2011; note: % is set by controls: 0 for no effect and ±100 for the full control effect; nearly all actives have a fitted effect of over 50% in size
# BAZ2B block: qHTS Assay for Inhibitors of BAZ2B; AID 504333, 2011; AlphaScreen BAZ2B-H3K14Ac peptide displacement; Potency, µM (highest dose often 114 µM), without a hit: at the top dose activity change, negative = inhibition, hits mostly inhibitors; 4.4% of 360,000 active; note: % is set by controls: 0 for no effect and ±100 for the full control effect; nearly all actives have a fitted effect of over 60% in size
#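 BAZ2B 50 nM plus b-H3(5-23)K14Ac 50 nM, PBS pH 7.4/0.01% Tween-20, 30 min RT; compound added (max 110 uM), 30 min RT; streptavidin donor/Ni-chelate acceptor beads 10 ug/mL final, 20 min dark; AlphaScreen read.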
# HP1b binding inh: HTS for Inhibitors of HP1-beta Chromodomain Interactions with Methylated Histone Tails | AlphaScreen HP1-beta / biotin-H3K9me3 peptide binding | Potency, µM (titrated, usually from 114 µM), for the others: at the highest dose activity change, negative = inhibition, most hits filed as inhibitors | 0.56% of 390,000 active | AID 540317, 2011; note: nearly all actives have a fitted effect of over 70% in size
#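 HP1-beta protein (50 nM final) preincubated 30 min at room temperature with biotinylated H3(1-18)K9me3 peptide (50 nM) in PBS pH 7.4, 0.01% Tween-20, then compound added for 30 min. AlphaScreen streptavidin donor/nickel chelate acceptor beads (10 ug/mL final), 30 min dark, luminescence read.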
# Sfp inh: qHTS Assay for Inhibitors of Bacillus subtilis Sfp phosphopantetheinyl transferase (PPTase) | 3.5% of 310,000 active | Biochemical Sfp PPTase activity, qHTS | 4'-phosphopantetheinyl transferase ffp (Bacillus subtilis), Q9F4F7 | Potency, µM, without a hit: largest response in the series, negative = inhibition, most hits filed as inhibitors;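 note: the enzyme is Sfp with the accession as filed and its product quenches rhodamine fluorescence; 0% = enzyme reaction without inhibitor and -100% = no enzyme wells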
#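 After 15 min at room temperature with compound, 15 nM Sfp received 5 uM rhodamine-CoA plus 12.5 uM BHQ-2-ybbR (50 mM Hepes pH 7.6, 10 mM MgCl2). Rate came from the fluorescence difference over 30 min, ex 525/em 598 nm.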
# G9a block: qHTS Assay for Inhibitors of Histone Lysine Methyltransferase G9a; Histone-lysine N-methyltransferase EHMT2 (Homo sapiens), Q96KQ7; G9a H3K9 monomethylation, AlphaScreen, 2 h; Potency, µM (titrated, usually from 102 µM), for inactives: top-dose activity, negative = inhibition, actives largely listed as inhibitors; 8.8% of 350,000 active; AID 504332, 2011; note: % is set by controls: 0 for no effect and ±100 for the full control effect; nearly all actives have a fitted effect of over 75% in size
#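 G9a (20 nM) was preincubated 15 min with compound, then reacted 2 h at room temperature with 500 nM biotin-H3K9 peptide and 20 µM SAM. Monomethyl-H3K9 detected by AlphaScreen using anti-H3K9me1 antibody.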
# PLK1 PBD block: qHTS for Inhibitors of PLK1-PDB (polo-like kinase 1 - polo-box domain): Primary Screen | Potency, µM, inactives show max response, negative = inhibition, hits mostly inhibitors | Serine/threonine-protein kinase PLK1 (Homo sapiens), P53350 | AID 720504, 2013 | 2.8% of 360,000 active | Plk1 PBD binding of FITC phosphopeptide, fluorescence polarization; note: series mostly up to about 57 µM; % is set by controls: 0 for no effect and ±100 for the full control effect; nearly all actives have a fitted effect of over 65% in size
# Target sequence (P53350 whole entry, looked up, the tested form may be a part): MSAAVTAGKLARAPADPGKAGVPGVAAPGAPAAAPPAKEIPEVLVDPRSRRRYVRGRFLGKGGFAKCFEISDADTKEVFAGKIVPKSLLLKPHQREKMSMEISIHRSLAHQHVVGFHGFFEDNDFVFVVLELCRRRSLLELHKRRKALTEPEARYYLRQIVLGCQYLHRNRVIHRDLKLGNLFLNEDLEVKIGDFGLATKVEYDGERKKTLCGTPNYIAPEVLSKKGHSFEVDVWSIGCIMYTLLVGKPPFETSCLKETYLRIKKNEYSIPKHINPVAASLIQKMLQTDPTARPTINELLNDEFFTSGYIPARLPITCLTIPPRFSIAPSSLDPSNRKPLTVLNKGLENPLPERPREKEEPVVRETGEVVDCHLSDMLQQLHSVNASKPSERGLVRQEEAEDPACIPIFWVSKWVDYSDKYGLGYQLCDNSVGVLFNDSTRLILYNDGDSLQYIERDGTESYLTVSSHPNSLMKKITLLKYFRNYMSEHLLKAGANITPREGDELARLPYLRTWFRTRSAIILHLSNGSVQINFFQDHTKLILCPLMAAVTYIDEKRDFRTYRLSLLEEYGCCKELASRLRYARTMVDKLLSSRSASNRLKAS
# Numbers without * were called inactive; u = inconclusive; x = no result shown; [ ] = remark or other dose. Calls come from the whole dose curve; as a rule, active = well fitted curve in the direction sought with a large enough effect; inconclusive = small, poorly fitted or top-dose-only effect, or another doubt; inactive = no such curve, though single readings can be large; an effect the other way counts as inactive or inconclusive. Potency is the fitted concentration of half-maximal effect.
SMILES,JMJD2A Tudor inh,BAZ2B block,HP1b binding inh,Sfp inh,G9a block,PLK1 PBD block
COc1ccc(CCNC(=O)CSc2cn(CCNC(=O)c3cccc(C(F)(F)F)c3)c3ccccc23)cc1OC,-18%,-29%,33%,x,0%[59 µM],x
CCCCOc1ccc(C(C)NC(=O)c2cccc(Nc3nc4ccccc4n4nnnc34)c2)cc1 (stereo not given),-22%,2%,25%,x,-13%[59 µM],x
Cc1cc(C)cc(N2C(=O)CC(Sc3ccccc3C(=O)O)C2=O)c1 (stereo not given),u,-12%,40%,56µM*,u,-19%
COc1cc([N+](=O)[O-])cc(/C=N/NC(=O)C(O)(c2ccccc2)c2ccccc2)c1O,-28%,u,18%,0%,-3%,-3%
CN(C)CCCN(C(=O)c1ccc(Cl)s1)c1nc2cc3c(cc2s1)OCO3,-20%,u,13%,-1%,u,0%
CCN(CC)CCOC(=O)c1ccc(NC(=O)c2nn(-c3ccc(C)cc3)c(=O)c3c2c2ccccc2n3C)cc1,u,x,u,x,3.2µM*,x
CCOC(=O)CCCNC(=O)N1CCc2nc(COc3ccccc3)c3c(c2C1)CO[C@@H](C)C3,x,x,x,7%,x,x
O=C(NCc1ccc(F)cc1)c1cnc(N2CCCCC2)c2ccccc12,16%,29%,44%[57 µM],x,33%[59 µM],x
CCN(Cc1ccccc1)S(=O)(=O)c1ccc(C(=O)Nc2nnc(-c3ccccc3OC)o2)cc1,-11%[11.4 µM],15%,-23%,-5%,-15%,11µM*
CC(=O)C1=NOC2C(=O)N(c3ccc(Cl)cc3)C(=O)C12 (stereo not given),4%,-32%,48%,9%,u,-5%
C=C1CC(Cn2cc(Br)c(=O)[nH]c2=O)(c2ccc(-c3ccccc3)cc2)OC1=O (stereo not given),-22%,x,18%,x,x,24µM*
c1ccc(C2=Nc3ccccc3SC2c2nc3ccccc3[nH]2)cc1 (stereo not given),x,u,x,40µM*,13µM*,x
CCCCCn1c(CN2CCN(c3cccc(Cl)c3)CC2)nc2c1c(=O)n(C)c(=O)n2C,-35%,u,-8%,-14%,45µM*,-3%
Cc1cc(SCC(=O)c2ccc(O)c(O)c2)nc2ccccc12,u,18µM*,u,-9%,10µM*,-22%
CCC(=O)c1ccc(OCC(=O)OCC(=O)Nc2cccc(S(=O)(=O)N3CCOCC3)c2)cc1,-14%,x,23%,x,x,0%
CSc1nsc(SC)c1NC(=O)N1CCCCC1,-5%,6%,28%,6%,45µM*,-10%
CN1CCN(c2ccccc2NC(=O)c2cc3c(s2)-c2ccccc2OC3)CC1,-12%,-34%,25%,79µM*,-38%,-13%
CC(NC(=O)c1ccc(Cn2cc([N+](=O)[O-])cn2)cc1)c1ccccc1 (stereo not given),50µM*,8%,9%,3%,-9%[59 µM],27µM*
CCOc1ccc(C(=O)Nc2ncn[nH]2)cc1,-18%,50µM*,32%,1%,-7%,-9%
COc1ccc(-c2ccc(C)cc2)cc1C1C2C=CCC(C)C2C(=O)N1Cc1ccccc1 (stereo not given),-17%,x,26%,-4%,x,x
CCN(C(=O)N1CCOCC1)c1ccccc1,12%[57.1 µM],-5%,38%,13%,58%,-4%
O=C(N/N=C/c1cn(Cc2ccccc2)c2ccccc12)c1cc(O)cc(O)c1,u,50µM*,-18%,-7%,79µM*,-4%
O=C(CN1CCOCC1)Nc1ccc2c(c1)OCCO2,32µM*,50µM*,u,u,20µM*,0%
O=C(NNc1ccc([N+](=O)[O-])cc1)Nc1ccccc1,-30%,-27%,u,u,u,u
CC1CCCC(NC(=O)CCS(=O)(=O)c2ccc3c(c2)NC(=O)CS3)C1C (stereo not given),u,-12%,10%,18%,57%,30µM*
SMILES,JMJD2A Tudor inh,BAZ2B block,HP1b binding inh,Sfp inh,G9a block,PLK1 PBD block
O=C(Nc1ccccc1)c1sc2cc(C(F)(F)F)cnc2c1-c1cccs1,28µM*,3%,6%,1%,u,3µM*
NC(=O)CC[C@H](NC(=O)c1ccc(F)cc1)C(=O)OCC(=O)Nc1c(F)c(F)c(F)c(F)c1F,-7%,2%,40%,17%,u,-1%
O=C(NCCCO)/C(=C\c1ccco1)NC(=O)c1ccc(Br)o1,-12%,-2%,32%,-7%,28µM*,-3%
CN1CCN(c2ccc(NC(=O)CSc3nnnn3-c3ccccc3Cl)cc2)CC1,-27%,u,15%,-7%,u,-2%
COc1ccc(C/C(C)=N/NC(=S)Nc2ccc(C)c(C)c2)cc1,32µM*,1%,-30%,-6%,28µM*,u
CCOC(=O)c1ccc(NC(=O)CN2C(=O)NC3(CCCCCCC3)C2=O)cc1,-19%,-7%,19%,x,4%[12.7 µM],-3%
O=C1NC(c2ccccc2)=N/C1=C/c1ccco1,-24%,-4%,-9%,u,22µM*,-6%
COc1ccc(C(CNC(=O)c2ccc(OCc3csc(C)n3)cc2)N2CCCC2)cc1 (stereo not given),x,x,x,x,x,3%
Cc1ccc(C)c(N2CCN(C(=O)c3ccc4nc(-c5ccco5)c(-c5ccco5)nc4c3)CC2)c1,-29%,u,-14%,20µM*,-8%[0.0925 µM],6µM*
COc1ccc(-n2c(-c3cccc(C)c3[N+](=O)[O-])n[nH]c2=S)cc1,u,-5%,u,16%,3.2µM*,u
Cc1ccccc1Nc1cc(C(=O)NCCCN2CCN(c3cccc(Cl)c3)CC2)c2ccccc2n1,u,-13%,18%,x,u,x
NNC(=S)NC1CCS(=O)(=O)C1 (stereo not given),u,16%,u,8.9µM*,x,-9%
CC(=O)Nc1ccc(S(=O)(=O)NCCC(=O)OCC(=O)N2CCN(C(=O)c3ccco3)CC2)cc1,-29%,50µM*,7%,13%,x,-9%
O=C(Cc1ccccc1)NCc1ccc2c(c1)OCO2,-19%,-24%,38%,12%,u,-9%
